Among all 420,000 compounds or so, about 50,000 (12%) were called active. Roughly 26% stayed inconclusive and do not appear here. For the sample, actives were picked, then their nearest neighbours and some compounds at random. A number with no mark means an inactive call. The call rests on the fitted dose curve; in most records, active means well fitted inhibition curve with a large enough effect; inconclusive means small, poorly fitted or top-dose-only effect; inactive means flat fitted curve, though single readings scatter.
Assay: qHTS for Inhibitors of human tyrosyl-DNA phosphodiesterase 1 (TDP1): qHTS in cells in presence of CPT; further: nearly all actives have a fitted effect of over 55% in size
Details: chicken DT40 Tdp1-/-;hTDP1 cells + 20 nM CPT, ATP luminescence, 48 h; series mostly up to 46.2 µM; activity change, negative = growth inhibition: at the top concentration
Method in brief: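 Cell growth measured by CellTiter-Glo luminescence after a minimum 48 h, 37 C compound exposure with 20 nM CPT in Tdp1-knockout DT40 cells stably expressing hTDP1, seeded 400/well; qHTS titration format.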
On the % scale 0 is the no-effect control and ±100 the full control effect; potency means the concentration at half of the fitted maximal effect.

Compound	activity change, negative = growth inhibition	Potency
CC(C)Cn1cnc2c1c(=O)n(CC(=O)NN)c(=O)n2Cc1ccccc1	-2.23%	
COc1ccc(/C(C)=N\NC(=O)c2ccc(-c3ccccc3)cc2)c(F)c1	1.06%	
CC[C@]1(O)CC2CN(CCc3c([nH]c4ccccc34)[C@@](C(=O)OC)(c3cc4c(cc3OC)N(C=O)[C@H]3[C@@](O)(C(=O)OC)[C@H](OC(C)=O)[C@]5(CC)C=CCN6CC[C@]43[C@@H]65)C2)C1 (some centres not stated)		0.146 µM (active)
C/C(=N\NC(=O)C(N)=O)c1ccc2c(c1)OCCO2	13.6%	
Cc1ccc(OCCCC(=O)Nc2ccc(S(=O)(=O)Nc3cc(C)nc(C)n3)cc2)cc1	-3.04%	
OC(CN1C2=NCCCN2c2ccccc21)c1ccc(Br)cc1 (configuration not stated)	-29.8%	
Cc1nn(C(=O)c2ccoc2C)c(N)c1-c1ccccc1	-9.59%	
NNC(=O)C1CCCn2c1nc1sc3c(c1c2=O)CCCC3 (configuration not stated)	8.97%	
Cc1cc(C)nc(S/C=C/C(=O)c2ccccc2)n1		2.06 µM (active)
CCOC(=O)c1ccc(NC(=O)CCS(=O)(=O)c2ccc3c(c2)oc(=O)n3C)cc1	-4.86%	
CC(=O)C1=C(O)C(=O)N(c2ccc(Br)cc2)C1c1ccc([N+](=O)[O-])cc1 (configuration not stated)	23.1%	
Oc1cccc(/C=N/Nc2ccc(Cl)nn2)c1O		0.092 µM (active)
NC(N)=N/N=C/c1ccc(Cl)c([N+](=O)[O-])c1		11.6 µM (active)
C/C(=N\Nc1nc(Nc2ccccc2)nc(N2CCOCC2)n1)c1cccs1		23.1 µM (active)
O=S(=O)(c1ccc(NC(=S)NN=C(C2CC2)C2CC2)cc1)N1CCOCC1	-15.8%	
CN(C)/C=C(/C(=O)c1ccccc1)S(=O)(=O)c1ccc(Cl)cc1	0.918%	
CCOC(=O)c1ccc(NC(=O)Cn2c(=O)n(-c3ccc(C)cc3)c(=O)c3c2cnn3C)cc1	-19.4%	
Cc1nc2ccc(C(=O)N/N=C/c3ccc(O)cc3)cc2[nH]1	4.58%	
O=C(OCCN=C1NS(=O)(=O)c2ccccc21)c1cccc([N+](=O)[O-])c1	-30.4%	
COCCCn1c(SCC(=O)NC2CCCC2)nnc1-c1ccccc1	1.09%	
CCCCN(CC)C(=S)Nc1ccc2nc3n(c(=O)c2c1)CCCCC3	-21.8%	
COc1cc(/C=N/NC(=O)CCc2n[nH]c(=O)[nH]c2=O)ccc1O	21.9%	
CC(=O)c1ccc(NC(=O)C2CCN(S(=O)(=O)c3c(C)noc3/C=C/c3ccc(C)cc3)CC2)cc1	-24.3%	
CCOCCOC(=O)C1=C(C)NC(=O)NC1c1ccc2c(c1)OCO2 (configuration not stated)	-6.39%	
Cc1ccccc1S(=O)(=O)N1[C@@H](c2cccc(Cl)c2)C(C(=O)O)=CC[C@H]1c1ccc(Cl)cc1	-0.808%	
COCCn1c(C)cc(C(=O)COC(=O)CNC(=O)c2ccco2)c1C	-17%	

Compound	activity change, negative = growth inhibition	Potency
COc1ccc(N2CCN(C(=O)CNC(=O)c3ccc(Br)o3)CC2)cc1	13.1%	
Cc1cc([N+](=O)[O-])c(NC2CCCCC2)c([N+](=O)[O-])c1	1.16%	
COc1ccc(CNC(=O)c2ccc3c(c2)nc2n3CCOC2)c(OC)c1	1.11%	
NC(=O)NC(=O)CSc1nc2cc([N+](=O)[O-])ccc2n1-c1cccc(C(F)(F)F)c1		10.3 µM (active)
C=CC(=O)Nc1ccc(Nc2ccnc(Nc3ccc(N4CCN(C)CC4)cc3)n2)cc1		9.2 µM (active)
O=C(Cn1cnc2cc([N+](=O)[O-])ccc2c1=O)NC(=O)NCc1ccccc1	-1.91%	
Cc1ccc(C(=O)Nc2ccc(NC(=O)c3cccs3)cc2)c(C)c1	0.567%	
COC(=O)c1ccc(CNC(=O)c2ccc3oc(C(C)C)nc3c2)cc1	-27.4%	
NC(=O)N1CCc2ccccc21	-8.45%	
CCC(C)[C@H](NC(=O)N1CCn2c1nc1ccccc12)C(=O)NCc1ccc(OC)cc1 (some centres not stated)		20.6 µM (active)
O=C1NC(c2ccccc2)=NC1(Nc1ccccn1)C(F)(F)F (configuration not stated)	16%	
COc1ccc(CNc2c(CO)cnc3c2cnn3C)cc1		8.2 µM (active)
Cc1nn(-c2ccccc2)c(C)c1/C=N/NC(=O)CSc1nc2ccccc2c(=O)n1-c1ccccc1		16.4 µM (active)
CC(=O)N1CCN(CC(=O)Nc2ccc(SC(F)F)cc2)CC1	-15.2%	
COC(=O)[C@H](CC(C)C)NC(=O)N1CCCCC1C (some centres not stated)	-20.3%	
Nc1ccc(N=Nc2ccccc2Cl)c(N)n1	-8.19%	
CCOC(=O)C1CCN(C(=O)Nc2cccc(OC)c2)CC1	2.86%	
Cc1cc(NCc2cccnc2)no1	-0.255%	
Cc1cc(Cl)nc(NC(=O)Nc2cccc(Cl)c2)n1	-5.03%	
Cc1cccc(C)c1NC(=O)C(c1ccccc1)N1CC(=O)Nc2ccccc21 (configuration not stated)	-26.6%	
CCOc1ccc(NC(=O)CN(C)CC(=O)NC(C)c2ccccc2)cc1OCC (configuration not stated)	-9.01%	
CCCNC(=O)C1CCN(c2nc3ccc(C)cc3[nH]2)CC1	-11.4%	
CN(C(=O)COc1ccccc1)c1nnc(-c2ccncc2)s1	-6.56%	
CN1CCN(CC(=O)Nc2cccc([N+](=O)[O-])c2)CC1	7.3%	
CCC1CN(CCNC(=O)c2cccnc2C)Cc2cc(OC)ccc2O1 (configuration not stated)	21.1% [at 9.04 µM]	
CC(=O)NCCC(=O)Nc1nc(-c2ccc3c(c2)OCCO3)cs1	1.03%	

Source: PubChem BioAssay AID686979 (National Center for Advancing Translational Sciences (NCATS), 2013)
